Laboratory results: PubChem BioAssay (NCATS)
Active and inactive are the calls of the source. Calls follow the shape of the dose curve; as a rule, active = well fitted activation curve with a large enough effect; inconclusive = small, poorly fitted or top-dose-only effect; inactive = flat fitted curve, though single readings scatter.

Assay: Cellular Toxicity (caspase-3) SK-N-SH (AID 661)
Details: SK-N-SH caspase-3 activation, qHTS, DMSO as zero, staurosporine as full; series mostly up to 91.7 µM
Excerpt: NIH Chemical Genomics Center [NCGC]
NIH Molecular Libraries Screening Centers Network [MLSCN]
National Institutes of Environmental Health Sciences [NIEHS]
National Toxicology Program [NTP]
We have developed a 1536-well cell-based assay for quantitative high throughput screening (qHTS) against a number of cell lines to determine in vitro caspase 3/7 activity of small molecules. This particular assay uses the SK-N-SH cell line which is derived from human neuroblastoma.
NCGC Assay Protocol Summary:
The Caspase-Glo 3/7 assay (Promega) is a homogeneous method to measure caspase-3 and caspase-7 activities in cultured cells. The quantitation of caspase 3/7 activity is based on the cleavage of a peptide-aminoluciferin substrate. After caspase cleaves the substrate the free aminoluciferin is liberated and serves as the substrate of luciferase, which generates the light. The luminescent signal is proportional to amount of caspase 3/7 activity present.
Using the Caspase-Glo 3/7 assay, the amount of caspase 3/7 activity was measured in the SK-N-SH cell line with complete culture medium following compound treatment for 16 hours. The assay was performed in opaque white 1536-well plates. In the screen, tamoxifen and staurosporine were used as positive controls. Library compounds were measured for their ability to cause the activation of caspase 3/7 in the cell line, as reflected by an increase in luminescence signal, in a concentration-dependent manner. Data were normalized to the controls for basal activity (DMSO only) and 100% stimulation (10 uM staurosporine). AC50 values were determined from concentration-response data modeled with the standard Hill equation.
qHTS protocol for caspase 3/7 assay in SK-N-SH cells
[Step] [Parameter] [Value] [Description]
1. Reagent; 5 uL; 1500 SK-N-SH cells/well
2. Time; 5 hr; 37 °C incubation
4. Controls; 23 nL; Tamoxifen 0.23 uM to 100 uM & staurosporine 1.4 pM to 100 uM
5. Time; 16 hr; 37 °C incubation
6. Reagent; 5 uL; Caspase-Glo 3/7 reagent
7. Time; 1 hr; Room Temperature
8. Detection; Luminescence; Viewlux plate reader
Keywords: caspase 3/7, apoptosis, SK-N-SH cell line, luminescence, NTPHTS, NTPHTS_NCGC, NIEHS, EPA, DSSTox, MLSMR, MLSCN, NIH Roadmap, qHTS, NCGC
In the case of `Cc1ccc(Br)cc1`, the outcome is reported as “inactive”.
For `CCCCCCCN`, the outcome was “inactive”.
With `Nc1cccc(C(F)(F)F)c1` the outcome was “inactive”.
With `Nc1ccc(F)cc1F` the outcome was “inactive”.
With `CCCCC(CC)COCC1CO1` (stereo not given) the outcome was “inactive”.
In the case of `Cc1ccccc1C#N`, the outcome is reported as “inactive”.
In the case of `CCCOCC(C)O` (stereo not given), the outcome is reported as “inactive”.
With `CNC(=O)c1ccccc1` the outcome was “inactive”.
For `O=[N+]([O-])c1cccc(Cl)c1`, the outcome was “inactive”.
In the case of `C=CC(=O)OCCCC`, the outcome is reported as “inactive”.
In the case of `Cc1cc(C)c(N)cc1C`, the outcome is reported as “inactive”.
With `C/C(C=O)=C/c1ccccc1` the outcome was “inactive”.
With `CCN(C(=O)N(CC)c1ccccc1)c1ccccc1` the outcome was “inactive”.
For `CC(=O)c1nccs1`, the outcome was “inactive”.
For `O=CNc1ccccc1`, the outcome was “inactive”.
With `O=C(O)c1ccccc1[N+](=O)[O-]` the outcome was “inactive”.
With `OC/C(Br)=C(\Br)CO` the outcome was “inactive”.
For `O=c1[nH][nH]c(=O)c2cc([N+](=O)[O-])ccc12`, the outcome was “inactive”.
In the case of `c1ccc(Nc2ccccc2)cc1`, the outcome is reported as “inactive”.
In the case of `Cc1ccc2cccnc2c1`, the outcome is reported as “inactive”.
In the case of `CCCCCCCCC/C=C/CC1CC(=O)OC1=O` (stereo not given), the outcome is reported as “inactive”.
With `Nc1cccc(N)c1` the outcome was “inactive”.
With `Nc1nc(CC(=O)O)cs1` the outcome was “inactive”.
In the case of `C=C(C)C(=O)OCCCCCCCCCC`, the outcome is reported as “inactive”.
With `O=[N+]([O-])c1ccc2nc[nH]c2c1` the outcome was “inactive”.
In the case of `CNc1ccccc1`, the outcome is reported as “inactive”.
In the case of `O=Cc1cccc(Br)c1`, the outcome is reported as “inactive”.
In the case of `CCOc1cccc(N)c1`, the outcome is reported as “inactive”.
For `CCCC(Cl)CCCC(Cl)CCC(Cl)CCC(Cl)CCC(Cl)CCCC(Cl)CCC` (stereo not given), the outcome was “inactive”.
In the case of `O=[N+]([O-])c1ccc(Cl)cc1Cl`, the outcome is reported as “inactive”.
With `C=CCn1c(=O)n(CC=C)c(=O)n(CC=C)c1=O` the outcome was “inactive”.
For `CCc1ccccc1O`, the outcome was “inactive”.
For `C=C(C)C(N)=O`, the outcome was “inactive”.
In the case of `CCOC(=O)OCC`, the outcome is reported as “inactive”.
In the case of `ON=C1CCCCC1`, the outcome is reported as “inactive”.
In the case of `Cc1ccc(C)c([N+](=O)[O-])c1`, the outcome is reported as “inactive”.
With `Nc1c(Cl)cc(Cl)cc1Cl` the outcome was “inactive”.
In the case of `O=[N+]([O-])c1c(Cl)cc(Cl)cc1Cl`, the outcome is reported as “inactive”.
In the case of `Cc1cccc(C(=O)O)c1`, the outcome is reported as “inactive”.
In the case of `C1COC1`, the outcome is reported as “inactive”.
